Out of some 5,500 compounds screened, about 2,000 (36%) were called active. Another 18% or so got no clear call; they are omitted. Rule as the data show it: active = normalized growth mostly below about 0.91 (no sharp cut-off); inconclusive = no clear call, values can overlap the other calls; inactive = mostly above about 0.92. The list shows a part of the results.
Experiment: chemical genetic growth profiling, strain panel (AID 1159580);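 also: tested at 20 µM; growth read once vehicle control cultures reached saturation at 30 °C; 1 = growth at the plate median or of vehicle wells; lower values mean less growth of the strain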
Conditions: growth OD

Measured: normalized growth

CC1(C)O[C@@H]2CC3C4CCC5=CC(=O)C=C[C@]5(C)[C@@]4(F)[C@@H](O)C[C@]3(C)[C@]2(C(=O)CO)O1 (some centres not stated)
inactive: S. cerevisiae deletion strains, locus YJR075W, strain HOC1, hits give low values 1.01 | S. cerevisiae deletion strains, locus YKL009W, strain mrt4, hits give low values 1.01 | S. cerevisiae deletion strains, locus YKL068W, hits give low values 0.999 | S. cerevisiae deletion strains, locus YKL085W, strain MDH1 (second series), hits give low values 0.996 | S. cerevisiae deletion strains, locus YKL085W, strain MDH1, hits give low values 0.996 | S. cerevisiae deletion strains, locus YKL160W, strain elf1, hits give low values 0.968 | S. cerevisiae deletion strains, locus YKL190W, strain CNB1, hits give low values 1.02 | S. cerevisiae deletion strains, locus YKR001C, strain vps1, hits give low values 1.01 | S. cerevisiae deletion strains, locus YKR026C, strain gcn3, hits give low values 1.01 | S. cerevisiae deletion strains, locus YKR091W, strain srl3, hits give low values 0.992 | S. cerevisiae deletion strains, locus YLL001W, strain dnm1, hits give low values 1.01 | S. cerevisiae deletion strains, locus YLL026W, hits give low values 0.982 | S. cerevisiae deletion strains, locus YLL041C, strain sdh2, hits give low values 0.999 | S. cerevisiae deletion strains, locus YLR027C, strain aat2, hits give low values 1 | S. cerevisiae deletion strains, locus YLR039C, strain RIC1, hits give low values 1.01 | S. cerevisiae deletion strains, locus YLR058C, strain SHM2, hits give low values 1.02 | S. cerevisiae deletion strains, locus YLR102C, strain apc9, hits give low values 0.998 | S. cerevisiae deletion strains, locus YLR113W, strain HOG1, hits give low values 0.984 | S. cerevisiae deletion strains, locus YLR221C, strain rsa3, hits give low values 0.974 | S. cerevisiae deletion strains, locus YLR258W, strain gsy2, hits give low values 0.979 | S. cerevisiae deletion strains, locus YLR262C, strain YPT6 (second series), hits give low values 1.01 | S. cerevisiae deletion strains, locus YLR262C, strain YPT6, hits give low values 1.03 | S. cerevisiae deletion strains, locus YLR268W, strain sec22, hits give low values 1 | S. cerevisiae deletion strains, locus YLR320W, strain mms22, hits give low values 0.96 | S. cerevisiae deletion strains, locus YLR330W, strain CHS5, hits give low values 1.01 | S. cerevisiae deletion strains, locus YLR342W, strain FKS1 (second series), hits give low values 1.01 | S. cerevisiae deletion strains, locus YLR342W, strain FKS1, hits give low values 0.986 | S. cerevisiae deletion strains, locus YLR357W, strain rsc2, hits give low values 0.948 | S. cerevisiae deletion strains, locus YLR370C, strain arc18, hits give low values 0.996 | S. cerevisiae deletion strains, locus YLR371W, strain rom2, hits give low values 0.995 | S. cerevisiae deletion strains, locus YLR384C, strain iki3, hits give low values 0.995 | S. cerevisiae deletion strains, locus YLR418C, strain cdc73, hits give low values 0.967 | S. cerevisiae deletion strains, locus YML016C, strain PPZ1, hits give low values 1.01 | S. cerevisiae deletion strains, locus YML032C, strain rad52, hits give low values 0.997 | S. cerevisiae deletion strains, locus YML120C, strain ndi1, hits give low values 0.995 | S. cerevisiae deletion strains, locus YML124C, strain tub3, hits give low values 1.01 | S. cerevisiae deletion strains, locus YMR058W, strain fet3, hits give low values 1 | S. cerevisiae deletion strains, locus YMR078C, strain ctf18, hits give low values 0.995 | S. cerevisiae deletion strains, locus YMR125W, strain sto1, hits give low values 0.992 | S. cerevisiae deletion strains, locus YMR129W, hits give low values 1.01 | S. cerevisiae deletion strains, locus YMR205C, strain PFK2, hits give low values 0.961 | S. cerevisiae deletion strains, locus YMR223W, strain ubp8, hits give low values 1.01 | S. cerevisiae deletion strains, locus YMR231W, strain pep5, hits give low values 0.998 | S. cerevisiae deletion strains, locus YMR263W, strain SAP30, hits give low values 1 | S. cerevisiae deletion strains, locus YMR307W, strain GAS1, hits give low values 0.998 | S. cerevisiae deletion strains, locus YNL067W, strain RPL9B, hits give low values 1.02 | S. cerevisiae deletion strains, locus YNL071W, strain lat1, hits give low values 1 | S. cerevisiae deletion strains, locus YNL128W, strain TEP1, hits give low values 1.02 | S. cerevisiae deletion strains, locus YNL153C, strain GIM3, hits give low values 1.01 | S. cerevisiae deletion strains, locus YNL183C, strain NPR1, hits give low values 0.955 | S. cerevisiae deletion strains, locus YNL209W, strain ssb2, hits give low values 1 | S. cerevisiae deletion strains, locus YNL233W, strain BNI4, hits give low values 1.01 | S. cerevisiae deletion strains, locus YNL248C, strain rpa49, hits give low values 0.991 | S. cerevisiae deletion strains, locus YNL250W, strain rad50, hits give low values 0.993 | S. cerevisiae deletion strains, locus YNL271C, strain bni1, hits give low values 1.01 | S. cerevisiae deletion strains, locus YNL298W, strain CLA4, hits give low values 1.01 | S. cerevisiae deletion strains, locus YNL307C, strain MCK1, hits give low values 1 | S. cerevisiae deletion strains, locus YNL322C, strain KRE1 (second series), hits give low values 0.961 | S. cerevisiae deletion strains, locus YNL322C, strain KRE1, hits give low values 1.01 | S. cerevisiae deletion strains, locus YNR049C, strain mso1, hits give low values 1.01 | S. cerevisiae deletion strains, locus YNR052C, strain pop2, hits give low values 1 | S. cerevisiae deletion strains, locus YOL006C, strain TOP1, hits give low values 1.02 | S. cerevisiae deletion strains, locus YOL012C, strain htz1 0.691 | S. cerevisiae deletion strains, locus YOL147C, strain pex11, hits give low values 1.01 | S. cerevisiae deletion strains, locus YOR001W, strain rrp6, hits give low values 1 | S. cerevisiae deletion strains, locus YOR061W, strain CKA2, hits give low values 1.01 | S. cerevisiae deletion strains, locus YOR069W, strain VPS5, hits give low values 1.02 | S. cerevisiae deletion strains, locus YOR070C, strain gyp1, hits give low values 0.994 | S. cerevisiae deletion strains, locus YOR080W, strain dia2, hits give low values 0.998 | S. cerevisiae deletion strains, locus YOR083W, strain WHI5, hits give low values 0.956 | S. cerevisiae deletion strains, locus YOR106W, strain vam3, hits give low values 0.966 | S. cerevisiae deletion strains, locus YOR136W, strain idh2, hits give low values 0.998 | S. cerevisiae deletion strains, locus YOR144C, strain elg1, hits give low values 1.01 | S. cerevisiae deletion strains, locus YOR184W, strain ser1, hits give low values 0.99 | S. cerevisiae deletion strains, locus YOR231W, strain MKK1, hits give low values 0.981 | S. cerevisiae deletion strains, locus YOR265W, strain rbl2, hits give low values 0.985 | S. cerevisiae deletion strains, locus YOR270C, strain vph1, hits give low values 1.04 | S. cerevisiae deletion strains, locus YOR290C, strain snf2, hits give low values 0.979 | S. cerevisiae deletion strains, locus YOR316C, strain cot1, hits give low values 0.994 | S. cerevisiae deletion strains, locus YPL051W, strain arl3, hits give low values 0.976 | S. cerevisiae deletion strains, locus YPL055C, strain LGE1, hits give low values 1.05 | S. cerevisiae deletion strains, locus YPL078C, strain atp4, hits give low values 0.992 | S. cerevisiae deletion strains, locus YPL106C, strain sse1, hits give low values 0.923 | S. cerevisiae deletion strains, locus YPL240C, strain hsp82, hits give low values 1 | S. cerevisiae deletion strains, locus YPL241C, strain CIN2, hits give low values 1.01 | S. cerevisiae deletion strains, locus YPL256C, strain CLN2, hits give low values 0.97 | S. cerevisiae deletion strains, locus YPR119W, strain clb2, hits give low values 0.994 | S. cerevisiae deletion strains, locus YPR141C, strain kar3, hits give low values 0.998 | S. cerevisiae deletion strains, locus YPR163C, strain tif3, hits give low values 1.01 | S. cerevisiae deletion strains, locus YPR167C, strain met16, hits give low values 0.997 | S. cerevisiae deletion strains, strain wtn01, hits give low values 0.989 | S. cerevisiae strains, strain wild type, hits give low values 1.01

Reference: PubChem BioAssay AID1159580 (chemical genetic matrix, 2015)
